Screening data deposited in PubChem by several laboratories.
hDAT+cocaine: modulates human dopamine transporter uptake under cocaine; Q01959; LLC-PK1 hDAT cells, [14C]-dopamine uptake with cocaine IC80; actives deviate in either direction; B-score at 10 µM; actives 1.3% (n = 110,000); AID 449768;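 active means Z score or B-score, a plate-position-corrected score, falls beyond the plate's 99.7% confidence bounds, in either direction; inactive means both scores lie inside the 99.7% bounds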;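 further: scored against the spread of the other compound wells on the same plate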
ERb coact inh: blocks coactivator binding to human estrogen receptor beta | TR-FRET ER-beta LBD / SRC1-Cy5 peptide binding; receptor agonist-loaded with 1 µM estradiol | inhibition, % at 25.6 µM | actives 1.3% (n = 86,000);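 active means compounds whose percent inhibition of the receptor-coactivator binding signal exceeds about 50% in the single-dose screen, limit read from the data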;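 further: 0% = receptor plus peptide wells without compound and 100% = peptide-only wells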
ERa SRC1 inh: blocks coactivator binding to human estrogen receptor alpha. P03372. TR-FRET ER-alpha LBD / SRC-1 peptide, estradiol-bound. inhibition, % at 25.6 µM. actives 1.7% (n = 86,000). AID 629; in the data active means inhibition above about 50%;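 further: 0% = receptor plus peptide control and 100% = peptide only without receptor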
Target sequence (P03372 whole entry, looked up, the tested form may be a part): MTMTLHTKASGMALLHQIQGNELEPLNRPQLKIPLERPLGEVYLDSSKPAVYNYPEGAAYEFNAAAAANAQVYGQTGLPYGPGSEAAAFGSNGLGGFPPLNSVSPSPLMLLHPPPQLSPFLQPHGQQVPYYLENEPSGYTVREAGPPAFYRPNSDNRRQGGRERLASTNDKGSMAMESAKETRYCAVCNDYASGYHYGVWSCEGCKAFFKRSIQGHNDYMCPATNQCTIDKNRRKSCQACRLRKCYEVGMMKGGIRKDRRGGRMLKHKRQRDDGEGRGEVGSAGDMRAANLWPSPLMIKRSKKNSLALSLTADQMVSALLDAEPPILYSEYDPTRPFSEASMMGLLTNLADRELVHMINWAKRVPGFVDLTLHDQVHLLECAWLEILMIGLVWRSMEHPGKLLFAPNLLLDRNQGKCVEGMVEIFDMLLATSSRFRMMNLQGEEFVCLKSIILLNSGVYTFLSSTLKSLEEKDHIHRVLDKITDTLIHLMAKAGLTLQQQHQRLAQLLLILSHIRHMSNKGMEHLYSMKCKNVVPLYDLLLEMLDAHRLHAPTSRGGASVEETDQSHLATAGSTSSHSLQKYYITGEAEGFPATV
ERa SRC1 pot: enhances coactivator binding to human estrogen receptor alpha | P03372 | TR-FRET ERalpha-LBD/SRC-Cy5 coactivator binding, 2 h; 100 = basal binding, no effect | coactivator binding (% of control), % at 25.6 µM | actives 1.3% (n = 86,000) | AID 639; in the data active means activity above about 200%;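 further: binding measured in presence of low estradiol as agonist stimulus; 0% = peptide alone without receptor and 100% = receptor with peptide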
MT1-MMP txn act: MT1-MMP promoter transcription activation. HT1080 MT1-MMP promoter luciferase reporter, luminescence, overnight; hits give high values. activation factor at 10 µM. actives 0.16% (n = 86,000). AID 750;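 active means activation factor of at least 2 for MT1-MMP transcription at 10 µM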
* = called active by the depositor; . = no result given; [ ] = dose if it differs, or a comment. This is a sample that favours compounds with a hit; in the whole collection about 3.8% have one here.

SMILES	hDAT+cocaine	ERb coact inh	ERa SRC1 inh	ERa SRC1 pot	MT1-MMP txn act
CC(C)OC(=O)CSc1nnc(-c2cccnc2)n1Cc1ccccc1	-0.46	12	8	115	1.1
Cc1c(NC(=O)c2nn(C)c(=O)c3ccccc23)c(=O)n(-c2ccccc2)n1C	.	.	.	.	0.9
CCC1=C2CC[C@H]3C(=O)NC(=O)[C@H]3[C@H]2[C@@]2(C)C(=O)N(CC3CC3)C(=O)N2C1=O	.	.	.	.	1.1
Cc1ccc(CNc2ccc(O)cc2)cc1	0.86	65*[fluorescence artefact?]	35	72	1.1
CN1CCCC(OC(=O)c2ccc3c(c2)OCCO3)C1 (stereo not drawn)	-0.7	60*	0	127	1.2
Cc1cccc(N2CCN(c3nc4ccccc4n4cnnc34)CC2)c1C	-0.69	29	54*	54	1
CC(C)NC(=O)c1cc(-c2ccc(Br)cc2)on1	0.43	-12	-3	152	5.1*
CCCc1nc2sc3ccccc3c(=O)c2c(=O)n1Cc1ccco1	.	64*	70*[fluorescence artefact?]	69	1.2
Cn1c(CNC(=O)c2ccc(Cl)cc2)nnc1SCC(=O)Nc1sc2c(c1C#N)CCCC2	-1.8	34	37	250*	1
COc1ccc(C(=O)CCN2CCCCCC2)cc1	0.92	.	.	.	1.2
CCN1C(=O)c2cccc3c(NC(=O)c4ccc(S(=O)(=O)N(C)C)cc4)ccc1c23	0.062	.	.	.	1.1
Cc1ccccc1-c1nnc(SCC(=O)Nc2cccc(C)c2C)o1	-1.1	6	-5	124	1
NC(=O)c1ccsc1NC(=O)COC(=O)Cc1ccsc1	-0.2	60*	55*[fluorescence artefact?]	71	1
COc1ccc(-c2csc(NC(=O)c3cc(C)on3)c2C#N)cc1OC	0.46	-5	-1	264*	.
c1ccc(-c2csc(N3CCCCCC3)n2)cc1	-0.46	5	-2	79	1.4
O=C(CSc1ccc(-c2ccccc2)nn1)NCc1ccco1	-0.4	-1	-7	101	1.3
Cc1onc(-c2ccccc2)c1C(=O)Nc1nc(-c2cc(F)ccc2F)cs1	-0.94	19	6	208*[fluorescence artefact?]	0.7
CC(=O)C1=C(O)C(=O)N(CCCn2ccnc2)C1c1ccc(C)cc1 (stereo not drawn)	-0.76	.	.	.	.
N#Cc1cc2c(nc1SCC(=O)Nc1sc3c(c1C#N)CCC3)CCCCCC2	2.6*	22	23	155	1.2
O=C(CCN1CCc2ccccc2C1)c1ccc2c(c1)OCCO2	-0.99	5	4	96	1
COc1ccc(-c2nn3c(-c4ccc(F)cc4)nnc3s2)cc1	0.73	14	24	95	1.1
COc1ccc2c(c1)c(=O)oc1cc(OCC(=O)N3CCCC(C)C3)ccc12 (stereo not drawn)	-2.5*	48	36	132	1.1
O=C(Nc1ccc(Oc2cccc3ccccc23)cc1)c1ccco1	2.4*	-3	-11	63	1.1
CC1CCCN(C(=O)CSc2nnc3n(C4CCCC4)c(=O)c4ccccc4n23)C1 (stereo not drawn)	3.1*	2	4	97	1.2
CC(C)c1cccc2nc3c(c([Si](C)(C)C(C)(C)C)c12)Cn1c-3cccc1=O	.	.	.	.	1.1
SMILES	hDAT+cocaine	ERb coact inh	ERa SRC1 inh	ERa SRC1 pot	MT1-MMP txn act
Cc1ccc(-n2c(C)cc(C3N=C(N)Nc4nc5ccccc5n43)c2C)c(C)c1 (stereo not drawn)	0.28	26	53*[fluorescence artefact?]	53	1.2
Cc1cc2cc(C)c3nnc(SCC(=O)NCc4ccco4)n3c2cc1C	1.4	16	-1	81	1.1
CSCCC1(C(=O)O)NC(c2ccccc2O)C2C(=O)N(C(C)C)C(=O)C21 (stereo not drawn)	-2.6*	-4	84*[fluorescence artefact?]	112	1.2
CC1(C)CC(=O)C2=C(C1)OC(N)=C(C#N)C2Cc1ccccc1 (stereo not drawn)	0.11	-1	5	118	1
Cc1cc(C)c2cc(C#N)c(N3CCCC3)nc2c1	-0.42	25	51*[fluorescence artefact?]	119	1.1
CCOc1ccc2cc(C#N)c(SCC(=O)N3CCC(C)CC3)nc2c1	1.7	26	7	337*[fluorescence artefact?]	1.1
O=c1[nH]c2cc3c(cc2cc1C(c1nnnn1Cc1ccccc1)N1CCN2CCCC2C1)OCCO3 (stereo not drawn)	0.25	44	72*[fluorescence artefact?]	129	0.9
O=C(NNC(=O)c1ccc(SCC2CCCO2)c([N+](=O)[O-])c1)c1ccc(Cl)c([N+](=O)[O-])c1 (stereo not drawn)	-0.091	18	51*	62	1
O=C(CSc1nnc(-c2ccco2)n1-c1ccccc1)N1CCc2ccccc21	.	-1	1	125	1.2
Clc1ccc(-c2nn3c(-c4ccccc4)nnc3s2)cc1	-0.17	38	40	130	0.9
CC(C)NC(=O)c1c2c(nc3ccccc13)CCCC2	0.38	-2	-22	98	1.2
C=CCNc1sc(C(=O)c2ccccc2)c(N)c1C#N	-0.072	12	97*[fluorescence artefact?]	98	1.2
O=C(Nc1ccc2c(c1)OCCO2)c1ccccc1F	-1.8*	3	-2	112	0.6
CC1=C(C#N)C(Nc2ccc(Cl)cn2)(C(F)(F)F)C(=O)N1 (stereo not drawn)	-1.3	-10	-4	102	1
O=C(NNS(=O)(=O)c1ccc([N+](=O)[O-])cc1)c1cnn(-c2ccccc2)c1-n1cccc1	-0.0089	.	.	.	.
COc1cc(C2Nc3cccc4cccc(c34)N2)ccc1OC(C)=O	0.46	46	19	57	1.4
O=C(COC(=O)c1cccnc1SCC(=O)NCc1ccccc1)NCc1ccccc1	0.3	11	3	252*[fluorescence artefact?]	1.1
Cc1ccnc(NS(=O)(=O)c2ccc(NS(=O)(=O)c3ccccc3)cc2)n1	-0.71	-25	-24	92	1.2
Cn1c2c(c(=O)n(C)c1=O)C(C(F)(F)F)(C(F)(F)F)N=C(c1ccc(Cl)cc1)N2	-3.1*	.	.	.	.
COc1ccc(C)cc1NC(=O)C(C)N(c1ccc(C)cc1)S(C)(=O)=O (stereo not drawn)	2.7*	2	-2	143	1.2
CSc1nc(NCCOCCO)c2sc3nc(-c4ccco4)c4c(c3c2n1)CCC4	0.24	76*[fluorescence artefact?]	79*	62	1
COC(=O)[C@@]1(Cc2ccc(OC)cc2)[C@H]2c3cc(C(=O)N4CCCC4)n(CCc4c[nH]c5ccc(OC)cc45)c3C[C@H]2CN1C(=O)c1ccccc1	.	.	.	.	1.1
CCCCOC(=O)C1=C(C)Nc2ncnn2C1c1cccc(OC)c1OC (stereo not drawn)	-2.9*	-3	-7	111	0.9
O=c1[nH]c2cc3c(cc2cc1C(c1nnnn1Cc1ccccc1)N1CCCCCC1)OCCO3 (stereo not drawn)	-0.027	44	31	246*[fluorescence artefact?]	.
O=C(Nc1ccccc1OC(F)F)c1ccc(Br)o1	-2.5*	-15	-3	112	1
